The values below come from PubChem BioAssay (Tox21).

“And” between values parts separate entries of the source, which are not always exact repeats. Identical values can stand only once. Unmarked numbers belong to inactive results. Results filed as inconclusive are left out. The source made the active and inactive calls. Unless noted, calls follow the shape of the dose curve; as a rule, active = well fitted curve in the direction sought with a large enough effect in the repeat runs; inconclusive = weak or mixed curves; inactive = no such curve, though single readings can be large; an effect the other way counts as inactive or inconclusive.

A short description of assay [1]: qHTS assay for small molecule agonists of the p53 signaling pathway (AID 651631; calls by dose curve; also: nearly all actives have a fitted effect of over 15% in size). In a few lines:
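Stably transfected HCT-116 cells (beta-lactamase behind p53 response elements) get compounds after a 5 h settling period; 16 h later at 37 °C, FRET substrate is loaded and fluorescence read after 2 h.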
Background: Quantitative high-throughput screening tests each substance at several concentrations.

Assay [2] is described as follows: qHTS assay for small molecules that induce genotoxicity in human embryonic kidney cells expressing luciferase-tagged ATAD5 (AID 651632). Also: nearly all actives have a fitted effect of over 15% in size. The gist of the method: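 HEK293T cells carrying a luciferase reporter tagged to ATAD5 were exposed to compound or DMSO vehicle for 16 hr at 37C, 5% CO2. Amplite was added, and after 30 min at room temperature luciferase activity was read as a marker of ATAD5 induction.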

A short description of assay [3]: qHTS assay for small molecule agonists of the p53 signaling pathway - cell viability (AID 651633; calls by dose curve;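 also: p53RE-bla HCT reporter cells with a stable beta-lactamase p53 reporter; series mostly up to about 83 µM; nearly all actives have a fitted effect of over 30% in size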). In a few lines: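 p53RE-bla cells, seeded at 4,000 per well and rested 5 h at 37 C/5% CO2, received compounds in DMSO for 16 h at 37 C. CellTiter-Glo was then added, and luminescence was read after 30 min at room temperature to gauge cytotoxicity.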
The nature of assay [4]: qHTS assay for small molecules that induce genotoxicity in human embryonic kidney cells expressing luciferase-tagged ATAD5 - cell viability (AID 651634; calls by dose curve; also: nearly all actives have a fitted effect of over 25% in size). The gist of the method: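 HEK293T cells expressing luciferase-tagged ATAD5 were exposed to compound or DMSO for 15.5 hr at 37C, 5% CO2. Viability was then read as live-cell protease activity by CellTiter-Fluor fluorescence after 30 min at 37C.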

A short description of assay [5]: qHTS assay for small molecule disruptors of the mitochondrial membrane potential - cell viability (AID 720634; calls by dose curve;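 also: human HepG2 liver cancer cells; series mostly up to about 83 µM; nearly all actives have a fitted effect of over 20% in size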). In a few lines:
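HepG2 cells seeded overnight at 37 C, then exposed to compound or DMSO for 1 hr at 37 C, 5% CO2. m-MPI dye added, then CellTiter-Glo for 30 min at room temperature; viability read as ATP luminescence.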

Assay [6] in a line: qHTS assay for small molecule disruptors of the mitochondrial membrane potential (AID 720635). Also: potency is read from the fitted curve at half-maximal effect. In a few lines: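 HepG2 cells (2,000/well) attached overnight at 37C, then took compound for 1 hr at 37C, 5% CO2. Mito-MPS dye was added for 30 min; fluorescence was read at 490/535 nm (monomers) and 540/590 nm (aggregates).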
A short description of assay [7]: qHTS assay to test for compound auto fluorescence at 590 nm (red) in HepG2 cells (AID 720674). In a few lines: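 Rose Bengal sodium served as the red fluorophore standard. HepG2 monolayers (overnight attachment, MEM with 10% FBS) were exposed to test compounds for 1 hr at 37 C and read at Ex 540/Em 590 nm.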
Assay [8] in a line: qHTS assay to test for compound auto fluorescence at 535 nm (green) in HepG2 cells (AID 720675).
Assay [9] can be described thus: qHTS assay to test for compound auto fluorescence at 590 nm (red) in HEK293 cells (AID 720679). In a few lines:
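Intensity at 540nm excitation and 590nm emission is reported as Rose Bengal sodium-equivalent autofluorescence. Measurements followed overnight exposure (37C, 5% CO2) of HEK293 cells, 2,000 per well, to 23 nL compound.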

Assay [10] can be described thus: qHTS assay to test for compound auto fluorescence at 535 nm (green) in HEK293 cells (AID 720680).
Assay [11] can be described thus: qHTS assay to test for compound auto fluorescence at 460 nm (blue) in HEK293 cell free culture (AID 720681). The gist of the method:
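Test compounds were pinned into cell-free culture medium (DMEM with 10% FBS) and fluorescence was read directly at Ex/Em 405/460 nm. Signals were expressed as fluorescence equivalents of triamterene, with DMSO vehicle as control.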

Assay [12] in a line: qHTS assay to test for compound auto fluorescence at 590 nm (red) in HEK293 cell free culture (AID 720683). In a few lines: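 Tox21 10K library compounds were pinned into cell-free DMEM with 10% FBS and fluorescence was read at excitation 540 nm. Activity is expressed as Rose Bengal sodium equivalency.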
Assay [13] can be described thus: qHTS assay to test for compound auto fluorescence at 590 nm (red) in HepG2 cell free culture (AID 720684). The gist of the method: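 Measured in medium alone (MEM containing 10% FBS) following pintool addition of compound; emission at 590 nm with 540 nm excitation, referenced to Rose Bengal sodium.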
Assay [14] is described as follows: qHTS assay to test for compound auto fluorescence at 460 nm (blue) in HepG2 cell free culture (AID 720685). In a few lines: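 Compound (23 nL) or DMSO pinned into cell-free MEM with 10% FBS; blue fluorescence read at 405/460 nm excitation/emission, expressed as auto-fluorescence equivalency to triamterene.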
Assay [15] in a line: qHTS assay to test for compound auto fluorescence at 535 nm (green) in HepG2 cell free culture (AID 720686).
Assay [16] is described as follows: qHTS assay to test for compound auto fluorescence at 460 nm (blue) in HepG2 cells (AID 720687). The gist of the method: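 Cells (2,000/well in MEM with 10% FBS) attached overnight at 37 C, then were exposed to compound or DMSO for 1 hr at 37 C, 5% CO2. Fluorescence read at Ex/Em 405/460 nm, expressed as triamterene-equivalent signal.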
Assay [17] in a line: qHTS assay to test for compound auto fluorescence at 535 nm (green) in HEK293 cell free culture (AID 720682). In a few lines:
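Using fluorescein as calibrant, autofluorescence was quantified at 485/535 nm in cell-free DMEM containing 10% FBS after pintool addition of compound or vehicle.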

A short description of assay [18]: qHTS assay to test for compound auto fluorescence at 460 nm (blue) in HEK293 cells (AID 720678). The gist of the method: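 HEK293, 2,000 cells/well, 10% dialyzed FBS; attach 4-5 hr 37C; pin compound or DMSO; o/n 37C/5% CO2; fluorescence 405/460 nm; triamterene-equivalent units.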
The target in assay [19] is Glucocorticoid receptor (Homo sapiens) (UniProt P04150). Nature of the assay: qHTS assay to identify small molecule agonists of the glucocorticoid receptor (GR) signaling pathway (AID 720691; active = well fitted activation curve with a large enough effect in the signal ratio in the repeat runs, not every such curve was filed as active; the % refers to the signal ratio). In a few lines: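 GR-bla HeLa cells (beta-lactamase reporter under glucocorticoid response element) were plated 4 h at 37 C/5% CO2, given compounds in DMSO, and incubated 18 h at 37 C. LiveBLAzer B/G FRET substrate was added for 2 h at room temperature, then fluorescence intensity read.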
Sequence of Glucocorticoid receptor (Homo sapiens) (P04150 whole entry, looked up): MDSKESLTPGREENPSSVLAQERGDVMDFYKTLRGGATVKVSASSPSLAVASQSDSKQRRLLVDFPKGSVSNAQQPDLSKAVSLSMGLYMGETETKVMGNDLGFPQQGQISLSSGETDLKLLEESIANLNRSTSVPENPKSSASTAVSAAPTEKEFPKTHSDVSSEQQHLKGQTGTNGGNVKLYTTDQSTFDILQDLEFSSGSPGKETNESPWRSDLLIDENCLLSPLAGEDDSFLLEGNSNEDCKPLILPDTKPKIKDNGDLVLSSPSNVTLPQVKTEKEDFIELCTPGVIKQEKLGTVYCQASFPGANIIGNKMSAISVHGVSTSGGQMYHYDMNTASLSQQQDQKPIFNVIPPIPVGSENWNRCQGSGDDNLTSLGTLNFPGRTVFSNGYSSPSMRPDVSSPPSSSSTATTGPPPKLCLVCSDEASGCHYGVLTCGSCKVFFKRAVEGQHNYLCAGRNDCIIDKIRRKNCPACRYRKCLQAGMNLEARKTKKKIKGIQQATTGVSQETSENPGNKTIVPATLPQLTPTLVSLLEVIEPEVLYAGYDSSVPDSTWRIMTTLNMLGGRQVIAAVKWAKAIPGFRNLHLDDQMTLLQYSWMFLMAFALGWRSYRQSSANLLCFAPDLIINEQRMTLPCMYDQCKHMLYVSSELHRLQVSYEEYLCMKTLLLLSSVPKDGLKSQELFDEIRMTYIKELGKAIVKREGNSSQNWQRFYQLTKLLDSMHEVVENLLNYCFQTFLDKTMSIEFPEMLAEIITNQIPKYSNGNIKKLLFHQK

Assay [20] shares this target. Nature of the assay: qHTS assay to identify small molecule antagonists of the glucocorticoid receptor (GR) signaling pathway (AID 720692; active = well fitted inhibition curve with a large enough effect in the signal ratio in the repeat runs, not every such curve was filed as active; the % refers to the signal ratio). In a few lines:
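GR-bla HeLa cells (beta-lactamase reporter under glucocorticoid response element) were pre-plated 4 h at 37 C, treated with compounds plus 5 nM dexamethasone (final) for 18 h, then read by LiveBLAzer B/G FRET fluorescence after 2 h.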
% is scaled to controls: 0 for no effect and ±100 for the full control effect.

Consider `CC(=O)Oc1cccc(C)c1`, for which the Potency result in assay [1], in [2], in [3], in assay [4] and in [6] was “inactive” throughout. Also, the compound was classed as inactive in assay [5], in assay [7], in [8], in assay [9], in assay [10] and in assay [11]. Moreover, the compound was called inactive in assay [12], in assay [13], in [14], in [15] and in assay [16].

With `C[N+]1(C)CCCC(OC(=O)C(O)(c2ccccc2)c2ccccc2)C1` (configuration not stated), the Potency result in assay [1], in assay [2], in assay [3], in assay [4] and in [6] was “inactive” each time. Also, the result in [5] was inactive. In assay [7], the fluorescence, relative to Rose Bengal is 0.011% [at 18.6 µM]. Also, the fluorescence, % of fluorescein control is -0.152% [at 18.6 µM] in assay [8] and -0.0015% [at 18.6 µM] in assay [15]. In addition, the fluorescence, % of fluorescent control in assay [9] is 0.215% [at 18.6 µM]; in assay [11], 0.158% [at 18.6 µM]; in [12], 0.023% [at 18.6 µM]; in assay [14] it was -0.0313% [at 18.6 µM]; in assay [16], -0.102% [at 18.6 µM]. For the same compound, the fluorescence, % of fluorescein in assay [10] is -0.129% [at 18.6 µM]. Moreover, in [17], the activity change was -0.0354% [at 18.6 µM]. Besides, the fluorescence, % of Rose Bengal in assay [13] is -0.11% [at 18.6 µM].

For the compound `CCC1C(=O)OCC1Cc1cncn1C` (configuration not stated), the Potency result in assay [1], in assay [2], in assay [3], in assay [4] and in [6] was “inactive” throughout. Further, the call in [5], in assay [7], in assay [8], in [18], in assay [10] and in [11] was inactive. Also, the call in assay [17], in [12], in [13] and in assay [15] was inactive.

With `CN1CC(=O)N/C1=N/C(=O)Nc1cccc(Cl)c1`, the Potency entry in assay [1], in assay [2], in assay [3], in [4], in assay [19] and in assay [20] was “inactive” in each case. Also, the outcome in assay [5], in assay [7], in [8], in [10], in assay [11] and in assay [17] was inactive. For the same compound, the outcome in assay [12], in assay [13], in assay [15] and in assay [16] was inactive. Also, in assay [6], the Potency was 21.1 µM (active) and 26.6 µM (active).

For the compound `CCCO[Si](OCCC)(OCCC)OCCC`, the Potency entry in [1], in assay [2], in assay [3], in [4], in assay [6] and in assay [19] was “inactive” in each case. In addition, the outcome in assay [5], in assay [7], in assay [8], in assay [9], in assay [10] and in [11] was inactive. Further, the compound was classed as inactive in assay [17], in assay [12], in [13], in [14] and in assay [15].

As for `CC(C)(C#N)Nc1nc(Cl)nc(NC2CC2)n1`, the Potency result in assay [1], in assay [2], in assay [3], in assay [4], in [6] and in assay [19] was “inactive” in each case. The compound was called inactive in assay [5], in assay [7], in [8], in assay [18], in assay [10] and in [11]. The call in assay [17], in assay [12], in [13], in assay [14], in assay [15] and in [16] was inactive.

Take `CC(C)NNC(=O)c1ccncc1`: the Potency entry in assay [1], in assay [2], in [3], in assay [4], in assay [6] and in assay [19] was “inactive” throughout. The result in assay [5], in [7], in assay [8], in assay [9], in assay [10] and in [11] was inactive. For the same compound, the outcome in assay [17], in [12], in [13], in assay [14] and in assay [15] was inactive.
